# Measured values as given in PubChem BioAssay (Tox21).
# Results filed as inconclusive are left out. Unmarked numbers belong to inactive results. Calls follow the shape of the dose curve; as a rule, active = well fitted cell-killing curve with a large enough effect in the repeat runs; inconclusive = weak or mixed curves, or effect the other way; inactive = flat fitted curve, though single readings scatter.
# Experiment: qHTS RealTime-Glo MT Cell Viability Assay in HepG2 cells - 40 hour (AID 1224870); also: nearly all actives have a fitted effect of over 50% in size
# Details: RealTime-Glo luminescence; series mostly up to 76.8 µM; activity change, negative = cytotoxic: at the top concentration
# Source text: National Center for Advancing Translational Sciences [NCATS]
# NIH Chemical Genomics Center [NCGC]
# U.S. Environmental Protection Agency [EPA]
# National Institutes of Environmental Health Sciences [NIEHS]
# National Toxicology Program [NTP]
# U.S. Food and Drug Administration [FDA]
# Measure of cell viability is critical in the cell-base assay. Analysis of cell viability is necessary for the characterization of cell responses to cytotoxic drugs and environmental stress. A RealTime-Glo MT Cell Viability Assay to monitor cell viability in real time of continues cell culture during 40 hours of compound treatment was used to screen Tox21 10K library compounds in HepG2 cells. The RealTime-Glo MT Cell Viability Assay is a nonlytic, homogeneous, bioluminescent method to measure cell viability in real time using a simple, plate-based method. The assay involves adding NanoLuc luciferase and a cell-permeant prosubstrate to cells in culture. Viable cells reduce the proprietary prosubstrate to generate a substrate for NanoLuc luciferase. This substrate diffuses from cells into the surrounding culture medium, where it is rapidly used by the NanoLuc Enzyme to produce a luminescent signal. The signal correlates with the number of viable cells, making the assay well suited for cytotoxicity studies.
# Tox21 Assay Protocol Summary:
# The mixture of HepG2 cell suspension and reagents were dispensed at 600cells/6 ul/well in 1536-well tissue culture treated black solid bottom plates using a Multidrop dispenser. After the assay plates were incubated at a 37 C/5% CO2 incubator for 5 hours, 23 nL of compounds dissolved in DMSO, positive and negative controls was transferred to the assay plate by a pintool work station. The plates were incubated at 37 C for 40 hours. The luminescence intensity were measured at 0h, 8h, 16h, 24h, 32h and 40h time points using ViewLux plate reader during compound treatment.
# % is scaled to controls: 0 for no effect and ±100 for the full control effect.
row,Structure (SMILES),"activity change, negative = cytotoxic"
1,NC(=O)c1c(Cl)cccc1Cl,-1.13%
2,CCN1CCCC(OC(=O)C(c2ccccc2)c2ccccc2)C1 (stereo not given),0.473% [at 35.3 µM]
3,CCC(=O)Nc1cccc(N)c1,3.84%
4,Cn1ccc2cc3c(cc21)CCN3C(=O)Nc1cccnc1,-0.975% [at 15.8 µM]
5,Nc1ncnc2c1ncn2Cc1c(F)cccc1Cl,1.01% [at 35.3 µM]
6,OC1OC[C@@H](O)[C@H](O)[C@H]1O (stereo not given in full),0.336%
7,OC[C@H]1O[C@@H]2O[C@H]3[C@H](O)[C@@H](O)[C@@H](O[C@H]4[C@H](O)[C@@H](O)[C@@H](O[C@H]5[C@H](O)[C@@H](O)[C@@H](O[C@H]6[C@H](O)[C@@H](O)[C@@H](O[C@H]7[C@H](O)[C@@H](O)[C@@H](O[C@H]8[C@H](O)[C@@H](O)[C@@H](O[C@H]9[C@H](O)[C@@H](O)[C@@H](O[C@H]1[C@H](O)[C@H]2O)O[C@@H]9CO)O[C@@H]8CO)O[C@@H]7CO)O[C@@H]6CO)O[C@@H]5CO)O[C@@H]4CO)O[C@@H]3CO,0.343% [at 35.3 µM]
8,NC(=O)c1ncn([C@@H]2O[C@H](CO)[C@@H](O)[C@H]2O)c1N,-0.168% [at 35.3 µM]
9,C=C[Si](OC)(OC)OC,-2.42%
10,Cc1ncc(CSSCc2cnc(C)c(O)c2CO)c(CO)c1O,0.522% [at 35.3 µM]
11,O=C(O)CCNC(=O)c1ccc(N=Nc2ccc(O)c(C(=O)O)c2)cc1,-15.5% [at 35.3 µM]
12,CCCC(C)C(=O)O (stereo not given),0.0212%
13,CCCCCCCCCCC1CO1 (stereo not given),-2.13%
14,CN(C)CCn1nnnc1SCC1=C(C(=O)O)N2C(=O)[C@@H](NC(=O)Cc3csc(N)n3)[C@H]2SC1,3.18% [at 35.3 µM]
15,Oc1ccc2c(c1)OC[C@@H](N1CCC(O)(c3ccc(F)cc3)CC1)[C@H]2O,0.0369% [at 35.3 µM]
16,CCCC(=O)O[C@]1(C(=O)CCl)[C@@H](C)C[C@H]2[C@@H]3CCC4=CC(=O)C=C[C@]4(C)[C@@]3(F)C(=O)C[C@@]21C,-14% [at 35.3 µM]
17,C=C(C)[C@@H]1CCC2=CC(=O)C[C@@H](C)[C@]2(C)C1,0.662%
18,C=C(C)C(=O)OCCC(C)OC(=O)C(=C)C (stereo not given),-0.853%
19,CC(C)c1cccc(O)c1,-0.568%
20,CCCC=O,2.35%

row,Structure (SMILES),"activity change, negative = cytotoxic"
1,CCC(=O)/C=C/c1ccc(OC)cc1,-7.01%
2,CCN1CCCC1CNC(=O)c1cc(S(N)(=O)=O)ccc1OC (stereo not given),-7.85%
3,FC(F)(F)C(F)(F)C(F)(F)C(F)(F)C(F)(F)C(F)(F)C(F)(F)C(F)(F)C(F)(F)C(F)(F)F,-1.18% [at 6.97 µM]
4,NCC[C@H](O)C(=O)N[C@@H]1C[C@H](N)[C@@H](O[C@H]2O[C@H](CN)[C@@H](O)[C@H](O)[C@H]2O)[C@H](O)[C@H]1O[C@H]1O[C@H](CO)[C@@H](O)[C@H](N)[C@H]1O,-0.912% [at 0.29 µM]
5,O=C(O)/C=C/c1ccc(Cn2ccnc2)cc1,2.27% [at 35.3 µM]
6,CC(C)c1cccc(C(C)C)c1N,1.04%
7,COc1cc(CCC(C)=O)ccc1O,-0.156%
8,c1ccc2cnncc2c1,6.86%
9,CC1(C)OC(=O)Nc2ccc(Br)cc21,-0.656% [at 35.3 µM]
10,CC(C)[C@H](N)C(=O)OCCOCn1cnc2c(=O)[nH]c(N)nc21,3.44% [at 35.3 µM]
11,COc1cc(O)cc(O)c1,0.992% [at 35.3 µM]
12,CC(C)=CC(=O)O,1.24%
13,CC1(C)SC(C)(C)SC(C)(C)S1,7.52%
14,Cc1ccc(Nc2ccc(O)c3c2C(=O)c2ccccc2C3=O)cc1,20.8%
15,CO,24.6%
16,C=CC(=O)N1CCOCC1,-6.37%
17,CC(C)CCCCCCN,0.734%
18,CCCCCC[C@@H](CCC)C(=O)O,1.1% [at 35.3 µM]
19,CN(C)CCOC(c1ccc(Cl)cc1)c1ccccn1 (stereo not given),4.15% [at 35.3 µM]
20,CCO[Si](C)(OCC)OCC,1.14%
